TDP1 cell CPT = qHTS for Inhibitors of human tyrosyl-DNA phosphodiesterase 1 (TDP1): qHTS in cells in presence of CPT; 420,000 tested, 12% active; chicken DT40 Tdp1-/-;hTDP1 cells + 20 nM CPT, ATP luminescence, 48 h; AID 686979, 2013; Potency, µM (highest dose often 46.2 µM), for inactives: at the top dose activity change, negative = growth inhibition, actives largely listed as inhibitors; also: % is scaled to controls: 0 for no effect and ±100 for the full control effect; nearly all actives have a fitted effect of over 55% in size
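Chicken DT40 Tdp1-/- cells stably complemented with human TDP1 were seeded at 400 cells/well in medium containing 20 nM camptothecin, exposed to pin-transferred compounds, and grown at 37 °C for at least 48 hr. Viability was read as ATP luminescence.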
HT1080 IDH1KD tx = qHTS for induction of synthetic lethality in tumor cells producing 2HG: qHTS for the HT-1080-IDH1KD cell line; HT-1080 IDH1 knockdown viability, ATP luminescence, 48 h; Potency, µM (titrated, usually from 46.1 µM), for the others: at the highest dose activity, negative = toxicity, hits mostly cytotoxic; 360,000 tested, 2% active; AID 686971, 2013;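 also: 0% = DMSO wells and -100% = cell-free medium wells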
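% activity derives from luminescence (CellTiter-Glo), normalised to DMSO and no-cell wells. HT-1080-IDH1KD cells, 750/well, had 48 h compound exposure at 37 °C.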
TGFb inhibitor = qHTS for Inhibitors of TGF-b; 410,000 tested, 1.2% active; Potency, µM (series often up to 46.1 µM), for inactives: at the top dose activity, negative = inhibition, usual class: inhibitors; HepG2 CAGA-GFP TGF-b/SMAD3 reporter, GFP fluorescence, 18 h; TGF-beta stimulated, 500 pg/mL final; also: % is scaled to controls: 0 for no effect and ±100 for the full control effect; nearly all actives have a fitted effect of over 65% in size
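Inhibition of TGF-beta-driven CAGA-GFP reporter expression in HEPG2 cells is measured by cellular GFP fluorescence after 18 h stimulation with 500 pg/mL recombinant TGF-beta in 1% FBS medium at 37 degrees C.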
HT1080NT lethal = qHTS for induction of synthetic lethality in tumor cells producing 2HG: qHTS for the HT-1080-NT fibrosarcoma cell line | HT-1080-NT fibrosarcoma viability, CellTiter-Glo ATP luminescence, 48 h | Potency, µM (highest dose often 46.1 µM), inactives show at the highest dose activity, negative = less viability, usual class: cytotoxic | 360,000 tested, 1.6% active;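 also: NT is the 2HG producing partner of a matched IDH1 knockdown line; 0% = DMSO-treated cells and -100% = media-only wells without cells; nearly all actives have a fitted effect of over 55% in size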
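Read-out is CellTiter-Glo luminescence after 10 minutes at room temperature, following 48 hours' compound treatment of HT-1080-NT cells (750 cells/well, RPMI, 5% FBS, 37 degrees C).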
TDP1 cell noCPT = qHTS for Inhibitors of human tyrosyl-DNA phosphodiesterase 1 (TDP1): qHTS in cells in absence of CPT | DT40 Tdp1-/- hTDP1 cells, no CPT, ATP luminescence, 48 h | Potency, µM (top dose mostly 46.2 µM), inactives show at the highest dose activity change, negative = growth inhibition, usual class: inhibitors | 420,000 tested, 15% active | AID 686978, 2013; also: % is scaled to controls: 0 for no effect and ±100 for the full control effect; nearly all actives have a fitted effect of over 55% in size
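Readout: luminescence from CellTiter-Glo after 30 min in the dark at RT. Cells: DT40 Tdp1-/- with stable hTDP1, 400/well. Exposure: compounds alone, ≥48 hr, 37 °C.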
HepG2 viability = qHTS for Inhibitors of TGF-b: Cytotox Counterscreen | Potency, µM (top dose mostly 46.1 µM), for inactives: top-dose activity change, negative = cytotoxicity, hits mostly cytotoxic | HepG2 CAGA-GFP viability, ATP luminescence, 18 h | 410,000 tested, 0.76% active
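HepG2 CAGA-GFP cells (1000/well, DMEM with 1% FBS) received compound, then TGF-beta at 500 pg/mL final, and were incubated 18 hours at 37 degrees C. Viability was read by CellTiter-Glo luminescence. Media-only wells were set as complete cell-killing and DMSO as no toxicity.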
Active calls of the source: *; ? = inconclusive; . = no result shown; [ ] = dose if it differs, or a comment. An excerpt weighted towards active compounds, which were near 17% of everything screened. Calls follow the shape of the dose curve; as a rule, active = well fitted curve in the direction sought with a large enough effect; inconclusive = small, poorly fitted or top-dose-only effect, or another doubt; inactive = no such curve, though single readings can be large; an effect the other way counts as inactive or inconclusive. Potency is read from the fitted curve at half-maximal effect.

SMILES | TDP1 cell CPT | HT1080 IDH1KD tx | TGFb inhibitor | HT1080NT lethal | TDP1 cell noCPT | HepG2 viability
O=C(Cc1ccc(OCc2ccccc2)cc1)NO | ? | . | 9% | . | ? | -7%
CC(C)C[C@@H](CN1CCC[C@H]1CN1C(=O)C(=O)NC[C@@H]1Cc1ccc(O)cc1)N1C[C@H](Cc2ccccc2)N(CCc2ccccc2)C(=O)C1=O | ? | -15% | . | -12% | -3% | .
CCOC(=O)c1ccc(NC(=O)CCc2nnc3ccc(N4CCCC4)nn23)cc1 | 26µM* | 0% | -4% | -5% | ? | -10%
COCc1cc(C)nc2sc3c(c12)NC(c1ccccc1C(=O)O)N(c1cccc(C(F)(F)F)c1)C3=O (stereo not drawn) | 29µM* | . | 2% | . | ? | -6%
CC1Cc2ccccc2N1C(=O)CSc1nc2cc3c(cc2cc1C#N)OCO3 (stereo not drawn) | ? | 13% | 6% | 8% | ? | 0%
Nc1nccnc1C(=O)OCC(=O)Nc1ccc2[nH]c(=O)[nH]c2c1 | -16% | 3% | 0% | 0% | -1% | -4%
CC(=O)OC1CCC23CC1(C)CCC2C(C)(C)CC3OC(C)=O (stereo not drawn) | -7% | . | . | . | -27% | .
O=C(Cn1cc(C(F)(F)F)ccc1=O)N/N=C/c1ccc(F)cc1 | 23% | -4% | 1% | -13% | -27% | -41%
COc1ccc(-c2cn3cccnc3n2)cc1Br | 5% | 0% | -2% | 1% | ? | -27%
COc1ccccc1C(=O)Nc1ccnn1C1CCN(Cc2cc(C)c(C)cc2C)CC1 | ? | -14% | ? | -13% | 18µM* | -67%
CN(C)C(=O)COC(=O)c1ccccc1OCC(=O)Nc1ccc(SC(F)F)cc1 | ? | 23% | -11% | ? | 9.2µM* | -18%
Cc1ccc2c(c1)CN(CCNC(=O)c1n[nH]c3c1CCCC3)CC(C)O2 (stereo not drawn) | ? | . | . | . | -13% | .
Cc1ccc(CNS(=O)(=O)c2ccc3[nH]c4c(c3c2)CCCCC4)cc1 | ? | . | ? | . | 15µM* | -106%
O=C(Cn1cnc2ccccc21)Nc1ccc(SC(F)F)cc1 | 21µM* | ? | -24% | -26% | 2.3µM* | 0%
Cc1ccc(NC(=O)c2nc[nH]c2C(=O)Nc2ccccc2F)cc1 | ? | 10% | 0% | ? | ? | -2%
O=C(NCCOc1ccccc1)c1ccccc1[N+](=O)[O-] | -4% | 3% | 1% | 5% | -3% | 39%
COC(=O)c1[nH]c2ccc(C)cc2c1NC(=O)Nc1ccc(OC)cc1 | 1% | 2% | 0% | 7% | -6% | -5%
CC(C)NC(=O)C1CCCN(S(=O)(=O)c2cccs2)C1 (stereo not drawn) | 9% | 9% | 7% | 12% | -4% | 4%
COc1ccc(OC)c2sc(NNC(=O)C3COc4ccccc4O3)nc12 (stereo not drawn) | 15µM* | -19% | -15% | -3% | ? | -14%
Cc1[nH]n(-c2ccccc2)c(=O)c1/C=N/Nc1nncc(-c2ccccc2)n1 | 1µM* | 0.79µM* | ? | 1.3µM* | 1µM* | -5%
Cc1ccc(NC(=O)COC(=O)c2ccccc2OCC(=O)N(C)C)cc1 | ? | . | -3% | . | ? | 3%
CCOc1ccc(CCNC(=O)CCc2nnc3ccc(N4CCCCC4)nn23)cc1OCC | ? | -5% | -15% | 8% | 12µM* | -1%
COc1ccccc1CC(=O)Nc1cc(OC)c(NC(=O)c2ccccc2)cc1OC | -59% | -19% | 4% | -2% | 13µM* | -9%
O=C(Nc1ccccc1)c1cccc(-c2nnc(-c3ccccc3)o2)c1 | -25% | 8% | -7% | 9% | ? | -16%
Cc1ccc(C)c(OCc2cc(C(=O)N3C[C@@H](C)O[C@@H](C)C3)no2)c1 | 16µM* | 1% | -4% | -2% | ? | -22%
SMILES | TDP1 cell CPT | HT1080 IDH1KD tx | TGFb inhibitor | HT1080NT lethal | TDP1 cell noCPT | HepG2 viability
Fc1ccc(-c2cc(C(F)(F)F)n3ncnc3n2)cc1 | 7% | -6% | -26% | 1% | ? | -25%
c1ccc(-c2ccc(CN3C[C@@H]4C(c5ccccc5)C5(c6cccnc6)CC4(C5)[C@H]3c3ccccc3)cc2)cc1 (stereo partly drawn) | ? | -16% | ? | -4% | ? | -20%
COc1cccc2c1C(=O)/C(=C\c1ccc(N(C)C)cc1)C2 | ? | . | 46% | . | 11µM* | -3%
Cc1oc(=O)oc1CN1CCN(c2cc3c(cc2F)c(=O)c(C(=O)O)c2n3C(C)S2)CC1 (stereo not drawn) | -22% | . | . | . | -11% | .
Cc1cc(C)c2[nH]c3nc(SCC(=O)O)nnc3c2c1 | -12% | 9% | 13% | 9% | 2% | -1%
COc1ccc(NC(=O)c2c(C)oc3ccc(O)c(CN4CCN(Cc5ccccc5)CC4)c23)cc1Cl | 18µM* | . | 0% | . | 15µM* | -32%
CCOc1ccc(C2=CS/C(=C(\C#N)c3nnc4n3CCCCC4)N2CC)cc1 | ? | ? | 6% | -26% | 23µM* | -35%
CN(Cc1ccco1)c1ncnc2ccc(-c3ccc4c(ccn4C)c3)cc12 | . | . | ? | . | . | -25%
O=C(NCCCN1CCN(c2ccc(F)cc2)CC1)C1CCCN(c2ncnc3c2nc2n3CCCCC2)C1 (stereo not drawn) | ? | -6% | -25% | -7% | 8.2µM* | -23%
C=CCn1c(C)cc(C(=O)CSc2nnc3n(CCC)c(=O)c4ccccc4n23)c1C | 21µM* | 20% | -19% | -1% | 18µM* | 1%
CC(Nc1c([N+](=O)[O-])c(=O)oc2ccccc12)C(Cl)c1ccccc1 (stereo not drawn) | ? | ? | -2% | ? | 23µM* | -13%
COc1ccc(NC(=O)CCc2nnc3n(Cc4ccccc4Cl)c(=O)c4ccccc4n23)cc1 | 3.3µM* | . | 0% | . | 3.3µM* | 3%
O=S(=O)(Nc1cccc(C(F)(F)F)c1)c1ccc(NS(=O)(=O)c2ccc3c(c2)OCCO3)cc1 | -27% | . | ? | . | 1% | -11%

Bioassay records as filed in PubChem BioAssay.
